An excerpt weighted towards active compounds, which were near 12% of everything screened.
G9a inh: blocks human histone lysine methyltransferase G9a. Potency, µM (doses to about 102 µM), actives largely listed as inhibitors. AID 504332. actives 8.8% (n = 350,000). G9a H3K9 monomethylation, AlphaScreen, 2 h. Q96KQ7; further: nearly all actives have a fitted effect of over 75% in size
Target sequence (Q96KQ7 913-1193 limits assumed): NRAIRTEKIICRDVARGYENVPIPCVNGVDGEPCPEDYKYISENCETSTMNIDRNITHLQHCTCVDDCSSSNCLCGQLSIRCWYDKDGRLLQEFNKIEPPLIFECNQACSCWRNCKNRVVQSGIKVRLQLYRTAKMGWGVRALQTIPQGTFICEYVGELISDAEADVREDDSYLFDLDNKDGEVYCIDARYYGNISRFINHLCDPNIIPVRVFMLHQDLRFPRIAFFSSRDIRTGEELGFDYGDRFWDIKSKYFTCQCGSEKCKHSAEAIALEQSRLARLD
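G9a (20 nM) was preincubated 15 min with compound, then reacted 2 h at room temperature with 500 nM biotin-H3K9 peptide and 20 µM SAM. Monomethyl-H3K9 detected by AlphaScreen using anti-H3K9me1 antibody.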
BAZ2B inh: inhibitors of human BAZ2B bromodomain. Q9UIF8. AlphaScreen BAZ2B-H3K14Ac peptide displacement. Potency, µM (titrated, usually from 114 µM), hits mostly inhibitors. actives 4.4% (n = 360,000); further: nearly all actives have a fitted effect of over 60% in size
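Inhibition is scored as reduced AlphaScreen emission. The BAZ2B/b-H3(5-23)K14Ac complex (50 nM each) in PBS pH 7.4, 0.01% Tween-20 meets compound (up to 110 uM) for 30 min at RT before bead addition.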
PI5P4K alpha inh: PI5P4K alpha (human) kinase inhibition; max response, %; actives 1.2% (n = 330,000); AID 652105; PI5P4Kalpha enzyme, ADP-Glo luminescence, 60 min; hits give low values; active means max response of -50% or lower; inconclusive means between -30% and -50%; inactive means -30% or higher; further: value at the top dose of about 77 µM
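ADP-Glo luminescence end-point after a 60 min room-temperature kinase reaction. PI5P4Kalpha and substrate in HEPES pH 7.4 buffer with EGTA, 0.1% CHAPS and 5% DMSO; ATP at 5 microM final.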
HP1b binding inh: blocks HP1-beta chromodomain binding to methylated histone tails; P83916; AlphaScreen HP1-beta / biotin-H3K9me3 peptide binding; Potency, µM (doses to about 114 µM), most hits filed as inhibitors; actives 0.56% (n = 390,000); AID 540317; further: nearly all actives have a fitted effect of over 70% in size
Target sequence (P83916 whole entry, looked up): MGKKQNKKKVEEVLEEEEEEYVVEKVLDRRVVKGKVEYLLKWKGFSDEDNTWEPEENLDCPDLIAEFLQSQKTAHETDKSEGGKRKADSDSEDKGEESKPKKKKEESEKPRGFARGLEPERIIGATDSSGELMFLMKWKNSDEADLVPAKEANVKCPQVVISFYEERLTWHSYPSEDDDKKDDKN
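HP1-beta protein (50 nM final) preincubated 30 min at room temperature with biotinylated H3(1-18)K9me3 peptide (50 nM) in PBS pH 7.4, 0.01% Tween-20, then compound added for 30 min. AlphaScreen streptavidin donor/nickel chelate acceptor beads (10 ug/mL final), 30 min dark, luminescence read.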
JMJD2A Tudor inh: blocks the human JMJD2A Tudor domain; AlphaScreen JMJD2A-Tudor / H3K4me3 peptide binding; actives 4.4% (n = 390,000); Potency, µM (highest dose often 114 µM), actives largely listed as inhibitors; AID 504339; further: nearly all actives have a fitted effect of over 50% in size
PLK1 PBD block: blocks phosphopeptide binding to human PLK1 polo-box domain. P53350. Plk1 PBD binding of FITC phosphopeptide, fluorescence polarization. Potency, µM, usual class: inhibitors. actives 2.8% (n = 360,000); further: series mostly up to about 57 µM; nearly all actives have a fitted effect of over 65% in size
Numbers stand for hits; . = inactive; ? = inconclusive; / = no result shown; [ ] = another dose, or the depositor's remark. Unless noted, the call rests on the fitted dose curve; in most records, active means well fitted curve in the direction sought with a large enough effect; inconclusive means small, poorly fitted or top-dose-only effect, or another doubt; inactive means no such curve, though single readings can be large; an effect the other way counts as inactive or inconclusive.

SMILES	G9a inh	BAZ2B inh	PI5P4K alpha inh	HP1b binding inh	JMJD2A Tudor inh	PLK1 PBD block
CCN1CCN(c2ccc(S(=O)(=O)N3CCOCC3)cc2NC(=O)/C=C/c2ccc(OC)c(OC)c2)CC1	14.1µM	.	.	.	.	.
CCC/C(O)=C1\C(=O)CC(c2ccccc2)CC1=NCCc1c(C)[nH]c2ccc(C)cc12 (configuration not stated)	.	?	.	.	?	.
O=C(COc1cc(Cl)c(Cl)cc1Cl)N1CCN(c2ccccn2)CC1	.	.	.	.	.	.
COc1ccccc1CN(Cc1cc2c(C)ccc(C)c2[nH]c1=O)Cc1nnnn1Cc1ccco1	13µM	.	.	.	.	.
COC(=O)CSc1nc(N)c(C#N)c(-c2ccco2)c1C#N	.	.	.	.	.	.
CCOC(=O)N1CCN(C(=O)CSc2nnc(-c3cccc(OC)c3)o2)CC1	50µM	.	?	.	?	3.4µM
Cc1cccc(N(C(=O)CNC(=O)c2ccco2)C(C(=O)NC2CCCC2)c2ccncc2)c1 (configuration not stated)	.	.	.	.	.	.
COCC(C)Nc1ccc(S(=O)(=O)N2CCCC2)cc1[N+](=O)[O-] (configuration not stated)	.	.	.	.	.	.
COc1ccc(NC(=O)c2ccc3c(=O)n4nc(Nc5cccc(Cl)c5C)sc4nc3c2)cc1	.	.	/	.	.	/
CC(=O)c1ccc(NC(=O)CSc2cn[nH]n2)cc1	?	.	.	.	.	.
CCOc1ccc(CN2CCN(Cc3ccc4c(c3)c3ccccc3n4CC)CC2)cc1	4.47µM	10µM	/	?	22.4µM	/
CCCCCCOC1(c2ccccc2)OC(=O)c2ccccc21 (configuration not stated)	.	.	.	.	.	.
N#C/C(=C/c1ccc(O)c([N+](=O)[O-])c1)C(=O)Nc1ccccc1	?	.	-61	?	?	.
O=C(N/N=C/c1ccc(O)cc1O)C(=O)N/N=C/c1ccc(O)cc1O	.	35µM	.	.	2.5µM	12µM
CC(NC(=O)/C(C#N)=C/c1ccc([N+](=O)[O-])o1)c1ccccc1 (configuration not stated)	45µM	?	?	.	?	24µM
CC(=O)c1cccc(OCC(O)CNCCOc2ccc(C)cc2)c1 (configuration not stated)	40µM	50µM	.	.	4µM	.
Cc1cc(C(=O)CSCCCn2c(=O)[nH]c3ccccc32)c(C)n1C	.[12.7 µM]	?	.	.	50.1µM	.
O=C(OCc1ccccc1)N1C=CCC[C@@H]1c1c(Cl)cccc1Br	/	/	.	/	/	.
Cc1ccc(-c2cc(C(=O)N3CCN(c4ccc(F)cc4)CC3)c3ccccc3n2)o1	45µM	40µM	?	.	56µM	.
CCOC(=O)C1CCCCN1Cc1cn(C)nc1-c1ccccc1F (configuration not stated)	.	.	.	.	.	.
CNC(=S)N/N=C/c1cc(C)n(-c2ccc(Cl)c(Cl)c2)c1C	45µM	35µM	.	?	?	.
O=C(CCC(=O)NC1CCCCC1)N/N=C/c1ccncc1	.	.	.	.	.	.
Cc1ccc(OCC(=O)N(Cc2ccc(N(C)C)cc2)C2CCS(=O)(=O)C2)cc1 (configuration not stated)	39.8µM	?	.	.	?	.
CC(=O)c1ccc(-c2ccc(C(=O)Nc3nc(-c4ccccn4)cs3)o2)cc1	/	/	?	.	.	27µM
CCOC(=O)c1ccc(N2C(=O)c3n[nH]c(-c4ccco4)c3C2c2ccc(F)cc2)cc1 (configuration not stated)	11µM	/	/	.	?	/
SMILES	G9a inh	BAZ2B inh	PI5P4K alpha inh	HP1b binding inh	JMJD2A Tudor inh	PLK1 PBD block
CCC1CCCCN1C(=S)NC(=O)c1cccs1 (configuration not stated)	?	.	.	.	.	.
Cc1c(Cl)cccc1NC(=O)CCN1CCOCC1	40µM	.	.	.	.	.
COc1ccc(-c2cc(C(=O)N3CCCC3)c3ccccc3n2)cc1	.	.	.	.	.	?
CC1(C)CSC(=NCCc2ccccc2)N1C(=O)c1ccc(C#N)cc1	2.8µM	?	.	.	.	.
Cc1ccc(NCCC(=O)c2cccs2)cc1	50µM	?	.	.	50µM	.
CCN1CCN(c2ccc(NC(=O)c3ccc4c(c3)OCCO4)cc2C)CC1	7.9µM	?	.	.	.	.
Cc1cccc(N2CCn3c2nc2c3c(=O)n(CCCc3ccccc3)c(=O)n2C)c1	.	?	/	.	.	/
CCN(Cc1ccccc1)C(=O)C1CCN(S(=O)(=O)c2ccc3c(c2)OCCO3)CC1	.	.	.	.	.	.
CCc1cc(CNC(=O)CC2C(=O)NCCN2Cc2ccc(-c3ccccc3)cc2)on1 (configuration not stated)	50µM	.	.	.	.	.
CCCOCC1CC(CCc2nc(=S)[nH][nH]2)C(=O)O1 (configuration not stated)	1.8µM	.	.	?	5µM	.
CCOC(=O)c1c(-c2ccco2)csc1N	18µM	.	.	?	?	?
CCOc1ccccc1-c1nnc2n1N=C(c1ccccc1OC)CS2	/	/	/	/	.	/
COc1ccc(-c2cc(-c3ccccc3)c(C#N)c(SCC(O)CS(=O)(=O)Cc3ccccc3)n2)cc1 (configuration not stated)	.	.	/	.	.	/
O=C(Cn1c(=O)nc(-c2ccccc2)c2cc(Cl)ccc21)Nc1ccc(F)c(Cl)c1	.	.	/	.	.	/
Cc1csc(NC(=O)CCNC(=O)c2ccc([N+](=O)[O-])cc2)n1	.	.	.	.	.	.
CCOC(=O)C1=C(C)N(CCCCCC(=O)O)C(=O)NC1c1cccc([N+](=O)[O-])c1 (configuration not stated)	.	.	.	.	.	.
CCN(CC)CCCNc1oc(-c2ccc(OC)cc2)nc1C#N	.	.	/	.	.	/
CN(C)c1ccc(Nc2nc(N)c([N+](=O)[O-])c(N3CCOCC3)n2)cc1	7.1µM	35µM	.	?	?	.
COc1ccc(OCC(O)CNS(=O)(=O)c2cccs2)cc1 (configuration not stated)	.[0.501 µM]	.	.	.	.	.
COc1ccc(CN2C(=O)C(CC(=O)NCc3cccs3)CC(C(=O)N(C(C)C)C(C)C)=C2C)cc1 (configuration not stated)	/	/	.	/	/	.
CCc1ccc(-n2c(CSc3nnnn3-c3ccccc3)nc3ccccc3c2=O)cc1	?	.	?	.	.[11.4 µM]	6µM
CCc1nnc(NC(=O)CSCc2cc(=O)n3nc(C)sc3n2)s1	.	.	?	.	18µM	3.4µM
CCN1C(=O)C(CC(=O)Nc2ccc(OC)cc2)N(CCCN2CCN(c3ccc(OC)cc3)CC2)C1=S (configuration not stated)	?	32µM	.	.	50µM	.
CC(=O)N1CCc2cc(Br)cc(S(=O)(=O)N3CCC(C(=O)O)CC3)c21	50µM	.	.	.	.	.
CC[C@@]1(C(=O)OC)N[C@H](CN(C)C(=O)c2ccc(C)cc2)[C@@H]2C(=O)N(C)C(=O)[C@@H]21	/	/	.	.	.	.

High-throughput results: PubChem, National Center for Advancing Translational Sciences (NCATS)
